Data: the supplement of paper PMC12632987

T1: USP38, Q8NB14
T1 chain: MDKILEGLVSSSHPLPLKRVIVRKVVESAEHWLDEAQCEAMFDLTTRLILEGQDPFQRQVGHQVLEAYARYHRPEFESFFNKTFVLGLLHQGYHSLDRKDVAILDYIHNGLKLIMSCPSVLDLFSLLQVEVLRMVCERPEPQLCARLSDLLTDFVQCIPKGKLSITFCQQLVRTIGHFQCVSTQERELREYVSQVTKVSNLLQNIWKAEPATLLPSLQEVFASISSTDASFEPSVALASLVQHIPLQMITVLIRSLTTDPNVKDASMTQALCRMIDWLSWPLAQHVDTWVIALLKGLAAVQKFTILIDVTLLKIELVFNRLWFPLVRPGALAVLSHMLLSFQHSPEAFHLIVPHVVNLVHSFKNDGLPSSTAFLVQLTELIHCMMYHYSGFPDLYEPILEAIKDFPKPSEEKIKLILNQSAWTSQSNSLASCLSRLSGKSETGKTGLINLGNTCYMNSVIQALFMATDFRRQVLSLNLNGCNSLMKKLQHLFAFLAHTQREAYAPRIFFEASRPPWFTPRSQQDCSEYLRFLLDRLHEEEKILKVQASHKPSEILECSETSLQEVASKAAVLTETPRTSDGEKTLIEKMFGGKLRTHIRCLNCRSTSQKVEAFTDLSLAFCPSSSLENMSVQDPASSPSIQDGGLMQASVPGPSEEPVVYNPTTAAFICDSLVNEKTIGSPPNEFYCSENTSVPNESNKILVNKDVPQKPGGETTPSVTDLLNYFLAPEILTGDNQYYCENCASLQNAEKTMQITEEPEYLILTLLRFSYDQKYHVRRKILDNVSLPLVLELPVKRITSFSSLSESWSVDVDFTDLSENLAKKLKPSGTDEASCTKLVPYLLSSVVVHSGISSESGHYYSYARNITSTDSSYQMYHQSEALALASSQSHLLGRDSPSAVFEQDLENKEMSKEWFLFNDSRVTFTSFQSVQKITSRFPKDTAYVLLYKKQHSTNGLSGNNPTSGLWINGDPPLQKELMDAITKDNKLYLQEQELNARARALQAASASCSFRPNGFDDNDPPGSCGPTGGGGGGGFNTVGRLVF


Target: T1, USP38, Q8NB14
Assay: median log2 fold change of GCK-ALFA target abundance (FLAG IP / Myc IP barcode read proportion) (log2 ratio); each designed protein is fused to an ALFA-tag nanobody in HEK293 cells to bring the named protein to FLAG-tagged glucokinase (GCK); Myc marks an untargeted standard; higher = target protein stabilised (more abundant)
Details: target protein: 3xFLAG-MCP-GCK-ALFA reporter; HEK293 landing pad (RPLP)
Procedure, shortened: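 An ALFA-nanobody-fused binder library was recombined into HEK293 landing-pad cells and induced with 2 μg mL^−1 doxycycline. Cells were transfected with a plasmid expressing a FLAG-tagged target and a Myc-tagged standard. After 48 h, lysates underwent anti-FLAG and anti-Myc immunoprecipitation, and circular RNA barcodes were reverse transcribed, amplified and sequenced. Target abundance is the per-binder median log2 ratio of FLAG to Myc barcode read proportions. Barcodes needed ≥10^−7 proportion in both replicates, binders ≥3 barcodes per replicate, and a 10^−6 pseudocount was added; the two replicates were pooled.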

Row | Binder | median log2 fold change
1 | usp_38_diff_out_3_65_533 (protein) KVEELLKKAEEKLKEAEKKIRELEERVETDPSLTEEEVNAMLDEAADLIVEAGKYIREAKKLNPDEEQKKRIEELEKRLDEVIDLYVEAGERAFLAVGER | 0.0706
2 | usp_38_diff_out_4_12_551 (protein) SAEERRRKREEALERLRRLAEEATREAERLKKEVEEKKDEATLEEALKRANELITELSEATLEALELAENLEEVEEVLRLAEPAFDALAELRVKIEEARK | -0.341
3 | usp_38_diff_out_3_65_532 (protein) KVEELLKKAEEKLEEAEKKIKELEKRVKEDPNITEEEVNEMLDEAADLIVEAGKYIREAKKLNPDEEQQERIKELEERLDEVIDLYVKAGEAGFLAVGER | -0.0854
4 | usp_38_diff_out_4_12_556 (protein) SPEEEEEARERALRELEERSRRLREEAERLLARVKETRDEATYKEANERLNKGLTELAELTLRTLELTDDDEELERILRLTDETFRYVSEKAAEMRELMK | -0.146
5 | usp_38_diff_out_4_12_557 (protein) AEEEREREFKRKREELKRLSEETKERADKLLEEVKKKKDKATLKEATKKLNEDLTKLAELTLETLELAETDEEVQEILDLFDDTATYVSEKAAEMKEILK | -0.616
6 | usp_38_diff_out_4_12_555 (protein) SAEEEKEKLEKLKEELKKKSEELKELADKLLAEVKEKKDRATYKKAEEELNKKLTELAELTLETLEATDDDEELEEILKLTDETFTYVSEKAAEMREIMK | 0.0256
7 | usp_38_diff_out_4_12_562 (protein) SMEEKEKKVKEALEEMKKLSEEAKEKAKKAAEEAKKTGNLAEFNKKMNELINKLTEKTLEVLEKLAELGDEESIEEVLKITSETFTYISQLAAEVKKAAA | -0.588
8 | usp_38_diff_out_3_65_534 (protein) EVEELLKEAQKKLKEARAIIEALRERVESDPTITIDEVNARLDEAADKIVEAGQYIREAKKLNPDEEQKKKIEELEKELDEVLDEYRETAEFAFLRVAER | -0.0616
9 | usp_38_diff_out_3_65_542 (protein) KVEELLKKAEEKLKEAREKIRELRERVETDPELTEEEIVEMLDEAADLLVEAGEYIREAKKLNPDEEAKKKIKELEKELEELIDEYVEAGERAFLAYGER | 0.499
10 | usp_38_diff_out_4_126_546 (protein) SRKEEFEKLKKEAEEKMKEAKKLLAEALAALDKDPEKALALLDKAWDALGEAAALLREMRRIAADDPELRKEVKKLEEELDELIDEFTEAATRIYLKIAE | -0.11
11 | usp_38_diff_out_3_65_538 (protein) EVQKLLEEAQKLLDEATKIIDELKERVESDPTLTIDEVNEMLDKAADKIVAAGEKINEAKKLNPDEEQKKQIEELEKRLDEVIEKYREAAEYAFLRVAER | -0.281
12 | usp_38_diff_out_4_12_554 (protein) SAEERRRRFEEALREMERLHRETIEKLEELKEELKKTKDEKVLEEAEKLANEALSRLAELTTRALEEAENDEEVQEILDLYSRHVDEIVTLMNEMKKIMK | 0.0829
13 | usp_38_diff_out_4_12_558 (protein) SEEERKKKREEALKELKKLSEDAKATADKLLAEVKKKKDKATLKAANATLNDLLTKLAEKTLEALELAENDEELEEILKIYDDTATYITTKAAEMKAVLK | 0.037
14 | usp_38_diff_out_4_12_559 (protein) AEEEHKEALEKAKEELKKLSEETIKLAKELLEKVKKEKSRATLKEANEKLNKKITELAEATLKALELAETDEELQEILDLWDKTSTEISRLAKEMREILK | -0.371
15 | usp_38_diff_out_4_126_550 (protein) SMKEELEKKLEEAKKLAEEALKAAARLVELAATDPSKVAEARAELDALIAAFTKAANEALKLARKDGKYKEEVTKEIDKLTDEVVEAEGKAVEAVAEALA | 0.0827
16 | usp_38_diff_out_4_126_548 (protein) SREEEFEKLKEEANKKMKEAKELLEKAKKLLDKDKEEALKYLDEAAEKLGEASKLLRKMREVAKGDEELRKEYKELLEKLNELVDEYTKVATEIYLALAE | 0.358

Row | Binder | median log2 fold change
17 | usp_38_diff_out_4_126_543 (protein) DREKAFDELAKEAEALMKEAKEYLEKAKEAMDKDPEKAKEYLDKAYEALGKLSKALREMRRIARDDPELRKRYKELLKKANELVSEFTKVAEELLLKLSE | -0.661
18 | usp_38_diff_out_4_99_564 (protein) MKEEMVKKVKELKKEAEELLKKAKEAFKLSHEERKKVAEELSKELDELAKELGKIYFEARDTGDKELIKAVNKEADEFVKAYNEAAKELNLLRHEVLEEE | -0.19
19 | usp_38_diff_out_3_65_540 (protein) EVQELLERAERHLEEAEEIIEELERRTETDPTLTIDEVVEMLDEAADHLVAASEDIKEAKKLNPDEEQKKRIEELEKRLDELIDRYVEAGERAFLAVGER | 0.111
20 | usp_38_diff_out_4_12_561 (protein) SEEERKKIAEEALEEMEKKSKEVKEKAKKAKEEAIKTKDLAAFNKKMNELIKELTDLTLEKLEKLAEIGDDETIEEILRIAGETFKELSKLAKEVKEAAK | -0.892
21 | usp_38_diff_out_3_65_537 (protein) EVEELLEEAERRLEEARELIEALRREVESDPSLTIDEVNARLDEAVDLLVEAGEAIRRARRLDPDPEQRERLEELERRLDEVLRLYRETAEFAFLTVAER | -0.264
22 | usp_38_diff_out_4_126_547 (protein) GREKEFEKLKKEAEELLKKAKELLEKAKEALDKDPKKAQEYLDKALEYLGKLAKLLREMRRVAEGDPELQKEVKELQKKADELVDEYTKAAEEIYLALAE | 0.575
23 | usp_38_diff_out_3_65_535 (protein) KIEELLKEAEKYLEEAEKLVEELRRRVESDPTLTIDELNARLDEAADLIVKAGQKIREAKKLNPDEEQKKKLKELEKRLDEVLKKYREAAEEGFLRVAER | -0.384
24 | usp_38_diff_out_4_12_553 (protein) AAEERQKALEKALAEMQKLHEETVKKLKELLEELKKTKKEEILKEAEKLANDALTKLAELTTKALELAETPEEQQAILDLYAQQVTEIVTLMQEAKEAMK | 0.201
25 | usp_38_diff_out_3_65_536 (protein) EVEKLLEEAKKYLEEARKIVEELRREVEEDPTITIDEVNEKLDEAADKIVAAGQKIREAKKLNPDEEQKKQLEELEKELDEVLELYRETAEYAFLKVAER | -0.223
26 | usp_38_diff_out_3_65_539 (protein) KVEELLERAQEHLEKAEELVEGLRERTATDPTLTIDEVVAMLDEAADHLVAAAQDIEEAKKLDPDEEQQERLEELQERLDRLIDEYERAGREAFLAVGER | -0.504
27 | usp_38_diff_out_4_12_552 (protein) AEEERRKELEELLREMEELTEETVARMKELLKELKETKDEEVYEELLKLAEEALTRLAELTTRALELAETDEELEEILRRYSEAVDEIVALMQEARKAMK | -0.539
28 | usp_38_diff_out_4_126_545 (protein) SREEEFKKLEKEAEKKIEEAKKLLEEALKELDKDPEKALELLDKAWDALGEAAKLLREMRRVAADDEELRKRYKELEEKLDKLIDEFTKAATYIFEKIAE | -0.694
29 | usp_38_diff_out_4_126_549 (protein) DREKQAEELEKKLEEALKKAKEYLKKAKELLDKDKEETLKALDKSWEALGKASELLRELRRIAIDDPELRERYKKLLEEANKLVDEFTKAAEEIYLKLSE | -1.05
30 | usp_38_diff_out_4_126_544 (protein) SREAEFAALRAEAEAALAEAERLLAEARAELDKDPEKALELLDRAWDALGRAAALLREMRRIAADDPALRAELAALRARLDALIDEFTAAATEIYEKIAE | -0.215
31 | usp_38_diff_out_4_12_560 (protein) AEEEHKKKLEEAKKELEKLSEELKELADKKLEEVKEKKDKATLKEAEKEINEKITELAEKTLKALELAETDEDLQKILDLYDDTATYVSEKAAEMREILK | -0.0183
32 | usp_38_diff_out_3_65_541 (protein) EIEKLLKEAKKYLEEAKKIIEELRERTRTDPTLTIEEVNEMLDKAADLLVKAGEYIEKAKKLNPDEKQKKEIEKLKKELEELLDEYVEAGEEAYLAVGER | -0.0269
